Measured values as given in the supplement of paper PMC10849652.
Of roughly 8,800 targets only a part is listed; those with a hit were picked by preference. About 0.5% of all pairs of compound and target were hits.

Assays:
Experiment in all cases: log2 fold change, soluble protein after heating vs DMSO (PISA); higher = thermal stabilisation; K562 lysate, 10 uM; active = over 0.2 and 3.5 SD of the protein, either way, in both replicates (recomputed)
nilotinib = compound: Cc1cn(-c2cc(NC(=O)c3ccc(C)c(Nc4nccc(-c5cccnc5)n4)c3)cc(C(F)(F)F)c2)cn1 [nilotinib]
Method in brief: (§1)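 The values are log-two fold changes in thermal stability compared with solvent controls and come from duplicates. They were obtained by TMTpro 16plex LC-MS/MS, with channel sums equalised, on the supernatant after 21,000xg for 90 min. That supernatant came from crude K562 extract at 1 mg/mL protein treated with 10 μM compound for 30 min, heated for 3 min across 48°C-58°C, pooled and brought to 0.5% NP-40 at 4°C.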

[1] = compound: Cc1nc(Nc2n[nH]c3c2CN(C(=O)N[C@H](CN(C)C)c2ccccc2)C3(C)C)c2sccc2n1
Method in brief: as §1

dasatinib = compound: Cc1nc(Nc2ncc(C(=O)Nc3c(C)cccc3Cl)s2)cc(N2CCN(CCO)CC2)n1 [dasatinib]
Method in brief: as §1

[2] = compound: Cc1ncc(-c2ccnc(Nc3ccc(S(C)(=O)=O)cc3)n2)n1C(C)C
Method in brief: as §1

[3] = compound: Cn1cc(-c2ccc3c(c2)CCN3C(=O)Cc2cccc(C(F)(F)F)c2)c2c(N)ncnc21
Method in brief: as §1

quisinostat = compound: Cn1cc(CNCC2CCN(c3ncc(C(=O)NO)cn3)CC2)c2ccccc21 [quisinostat]
Method in brief: as §1

tipifarnib = compound: Cn1cncc1[C@@](N)(c1ccc(Cl)cc1)c1ccc2c(c1)c(-c1cccc(Cl)c1)cc(=O)n2C [tipifarnib]
Method in brief: as §1

[4] = compound: NC(=O)Nc1cc(-c2cccc(F)c2)sc1C(=O)N[C@H]1CCCNC1
Method in brief: as §1

[5] = compound: NC(=O)c1cnc(N[C@@H]2CCCC[C@@H]2N)nc1Nc1cccc(-n2nccn2)c1
Method in brief: as §1

[6] = compound: NC1(c2ccc(-c3nc4ccn5c(=O)[nH]nc5c4cc3-c3ccccc3)cc2)CCC1
Method in brief: as §1

[7] = compound: NCC(=O)Nc1ccc(-n2nc(C(F)(F)F)cc2-c2ccc3c(ccc4ccccc43)c2)cc1
Method in brief: as §1

vorinostat = compound: O=C(CCCCCCC(=O)Nc1ccccc1)NO [vorinostat]
Method in brief: as §1

silmitasertib = compound: O=C(O)c1ccc2c(c1)nc(Nc1cccc(Cl)c1)c1ccncc12 [silmitasertib]
Method in brief: as §1

[8] = compound: O=C1NC(=O)C(c2cnc3ccccn23)=C1c1cn2c3c(cc(F)cc13)CN(C(=O)N1CCCCC1)CC2
Method in brief: as §1

entospletinib = compound: c1cn2cc(-c3ccc4cn[nH]c4c3)nc(Nc3ccc(N4CCOCC4)cc3)c2n1 [entospletinib]
Method in brief: as §1

Measured: log2 fold change

RPL28 (UniProt P46779)
inactive: nilotinib -0.018 | [1] -0.011 | dasatinib 0.009 | [2] -0.015 | [3] -0.005 | quisinostat 0.08 | tipifarnib 0.002 | [4] -0.028 | [5] -0.011 | [6] -0.023 | [7] 0.012 | vorinostat 0.033 | silmitasertib 0.008 | [8] 0.043 | entospletinib 0.007

S100A11 (UniProt P31949)
UniProt P31949, sequence (P31949 whole entry, looked up): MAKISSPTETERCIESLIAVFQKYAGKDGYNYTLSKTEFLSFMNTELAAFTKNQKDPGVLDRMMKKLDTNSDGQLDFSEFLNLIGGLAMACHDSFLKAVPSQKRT
inactive: nilotinib 0.067 | [1] 0.007 | dasatinib 0.013 | [2] 0.056 | [3] -0.02 | quisinostat 0.05 | tipifarnib 0.041 | [4] -0.033 | [5] 0 | [6] -0.006 | [7] -0.085 | vorinostat 0.106 | silmitasertib -0.057 | [8] 0.046 | entospletinib -0.045

RPL27 (UniProt P61353)
inactive: nilotinib 0.022 | [1] -0.029 | dasatinib -0.049 | [2] 0.01 | [3] 0 | quisinostat 0.054 | tipifarnib -0.01 | [4] -0.017 | [5] -0.023 | [6] 0.012 | [7] 0.014 | vorinostat 0.129 | silmitasertib 0.03 | [8] 0.013 | entospletinib 0.009

SAR1B (UniProt Q9Y6B6)
UniProt Q9Y6B6, sequence (Q9Y6B6 whole entry, looked up): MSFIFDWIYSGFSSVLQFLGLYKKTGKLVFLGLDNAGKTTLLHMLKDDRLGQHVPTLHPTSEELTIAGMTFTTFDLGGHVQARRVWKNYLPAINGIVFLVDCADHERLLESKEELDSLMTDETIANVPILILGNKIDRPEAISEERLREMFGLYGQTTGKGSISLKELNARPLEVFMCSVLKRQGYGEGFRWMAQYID
inactive: nilotinib 0.202 | [1] 0.101 | dasatinib 0.047 | [2] -0.013 | [3] -0.038 | quisinostat 0.028 | tipifarnib -0.217 | [4] -0.02 | [5] -0.092 | [6] -0.016 | [7] -0.083 | vorinostat 0.155 | silmitasertib -0.103 | [8] -0.044 | entospletinib -0.053

RAF1 isoform 2 (UniProt P04049)
inactive: nilotinib 0.054 | [1] -0.005 | dasatinib 0.169 | [2] -0.094 | [3] -0.022 | quisinostat -0.06 | tipifarnib -0.036 | [4] 0.063 | [5] -0.021 | [6] -0.008 | [7] 0.126 | silmitasertib 0.024 | [8] 0.068 | entospletinib -0.015
active: vorinostat -0.304

RXRB isoform 3 (UniProt P28702)
inactive: nilotinib 0.01 | [1] -0.038 | dasatinib -0.018 | [2] 0.001 | [3] 0.095 | quisinostat -0.038 | tipifarnib -0.052 | [4] 0.032 | [5] -0.031 | [6] -0.199 | [7] 0.067 | silmitasertib 0.168 | [8] 0.07 | entospletinib 0.006
active: vorinostat -0.757

RCAN1 (UniProt P53805)
UniProt P53805, sequence (P53805 whole entry, looked up): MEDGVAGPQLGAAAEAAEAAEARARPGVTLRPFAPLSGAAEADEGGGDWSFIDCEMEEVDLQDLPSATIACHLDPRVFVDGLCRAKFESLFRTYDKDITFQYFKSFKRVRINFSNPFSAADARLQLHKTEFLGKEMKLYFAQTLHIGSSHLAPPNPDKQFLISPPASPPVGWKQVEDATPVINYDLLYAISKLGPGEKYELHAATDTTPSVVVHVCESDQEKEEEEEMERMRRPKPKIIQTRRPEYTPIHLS
active: nilotinib -0.457
inactive: [1] 0.008 | dasatinib 0.023 | [2] -0.055 | [3] 0.038 | quisinostat -0.217 | tipifarnib 0.131 | [4] 0.117 | [5] 0.088 | [6] 0.036 | [7] 0.082 | vorinostat -0.197 | silmitasertib 0.02 | [8] 0.02 | entospletinib 0.031

SEC16A isoform 5 (UniProt O15027)
active: vorinostat -0.281
inactive: nilotinib -0.119 | [1] 0.008 | dasatinib -0.007 | [2] 0.006 | [3] -0.002 | quisinostat -0.054 | tipifarnib -0.036 | [4] 0.032 | [5] 0.004 | [6] -0.011 | [7] 0.053 | silmitasertib 0.008 | [8] -0.029 | entospletinib -0.015

RNF181 (UniProt Q9P0P0)
UniProt Q9P0P0, sequence (Q9P0P0 whole entry, looked up): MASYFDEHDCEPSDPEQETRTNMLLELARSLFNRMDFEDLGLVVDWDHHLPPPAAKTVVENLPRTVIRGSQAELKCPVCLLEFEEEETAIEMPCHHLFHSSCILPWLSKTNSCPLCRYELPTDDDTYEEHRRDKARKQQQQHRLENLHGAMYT
active: entospletinib -0.24
inactive: nilotinib 0.023 | [1] 0.027 | dasatinib 0.013 | [2] 0.007 | [3] -0.004 | quisinostat -0.027 | tipifarnib -0.03 | [4] 0.006 | [5] -0.01 | [6] -0.023 | [7] -0.014 | vorinostat 0.101 | silmitasertib -0.019 | [8] -0.023

RBSN (UniProt Q9H1K0)
UniProt Q9H1K0, sequence (Q9H1K0 whole entry, looked up): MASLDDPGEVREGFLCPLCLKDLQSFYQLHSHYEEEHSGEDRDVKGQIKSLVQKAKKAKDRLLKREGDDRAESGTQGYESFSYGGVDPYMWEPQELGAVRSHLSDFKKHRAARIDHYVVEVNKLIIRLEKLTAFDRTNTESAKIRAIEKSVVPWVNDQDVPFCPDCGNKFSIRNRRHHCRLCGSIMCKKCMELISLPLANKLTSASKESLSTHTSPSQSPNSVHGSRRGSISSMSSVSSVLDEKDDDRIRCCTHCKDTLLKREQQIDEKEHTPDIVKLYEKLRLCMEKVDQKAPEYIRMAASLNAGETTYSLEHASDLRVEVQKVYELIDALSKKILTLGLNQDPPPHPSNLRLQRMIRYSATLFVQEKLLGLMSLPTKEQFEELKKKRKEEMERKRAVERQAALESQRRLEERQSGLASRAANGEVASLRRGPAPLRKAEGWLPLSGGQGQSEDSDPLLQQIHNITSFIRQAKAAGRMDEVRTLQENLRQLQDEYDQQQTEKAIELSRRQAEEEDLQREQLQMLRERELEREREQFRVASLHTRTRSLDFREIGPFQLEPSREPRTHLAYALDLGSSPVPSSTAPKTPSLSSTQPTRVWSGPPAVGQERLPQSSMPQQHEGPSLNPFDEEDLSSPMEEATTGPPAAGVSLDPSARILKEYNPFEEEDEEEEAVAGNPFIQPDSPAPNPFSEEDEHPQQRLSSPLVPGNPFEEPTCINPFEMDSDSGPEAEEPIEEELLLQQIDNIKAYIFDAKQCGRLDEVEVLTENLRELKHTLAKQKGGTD
inactive: nilotinib -0.047 | [1] 0.057 | dasatinib -0.106 | [2] 0.034 | [3] -0.004 | quisinostat -0.04 | tipifarnib -0.036 | [4] 0.05 | [5] 0.039 | [6] 0.029 | [7] 0.039 | vorinostat 0.035 | silmitasertib -0.032 | [8] -0.026 | entospletinib -0.088

RAPGEF2, A0A2R8YGD3
inactive: nilotinib -0.032 | [1] 0.027 | dasatinib 0.052 | [2] -0.036 | [3] 0.008 | quisinostat -0.018 | tipifarnib -0.017 | [4] 0.054 | [5] -0.02 | [6] 0.024 | [7] -0.041 | vorinostat 0.2 | silmitasertib -0.007 | [8] 0.015 | entospletinib -0.046

RPS6KA1 (UniProt Q15418)
active: silmitasertib 0.553
inactive: nilotinib -0.037 | [1] 0.204 | dasatinib -0.113 | [2] 0.078 | [3] 0.031 | quisinostat -0.045 | tipifarnib 0.002 | [4] 0.256 | [5] 0.093 | [6] -0.028 | [7] 0.014 | vorinostat -0.157 | [8] 0.123 | entospletinib -0.038

RAB3IL1 (UniProt E9PK89)
inactive: nilotinib -0.039 | [1] -0.124 | dasatinib 0.08 | [2] 0.003 | [3] -0.084 | quisinostat 0.027 | tipifarnib 0.061 | [4] -0.086 | [5] -0.012 | [6] 0.157 | [7] 0.016 | silmitasertib 0.011 | [8] 0.079 | entospletinib -0.158
active: vorinostat -0.614

SEC13 isoform 3 (UniProt P55735)
UniProt P55735, sequence (P55735 whole entry, looked up): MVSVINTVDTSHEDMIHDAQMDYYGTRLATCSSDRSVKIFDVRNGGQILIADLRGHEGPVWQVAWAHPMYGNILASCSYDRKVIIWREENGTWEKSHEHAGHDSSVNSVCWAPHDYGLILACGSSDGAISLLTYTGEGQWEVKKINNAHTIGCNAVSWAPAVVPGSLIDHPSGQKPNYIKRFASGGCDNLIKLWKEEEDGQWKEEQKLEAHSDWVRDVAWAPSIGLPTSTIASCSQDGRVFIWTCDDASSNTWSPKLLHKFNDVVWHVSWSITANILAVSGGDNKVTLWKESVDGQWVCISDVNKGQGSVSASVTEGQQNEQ
inactive: nilotinib -0.02 | [1] 0.038 | dasatinib -0.01 | [2] 0.031 | [3] 0.02 | quisinostat 0.079 | tipifarnib -0.014 | [4] 0.006 | [5] 0.006 | [6] -0.006 | [7] -0.01 | vorinostat -0.115 | silmitasertib 0.021 | [8] -0.045 | entospletinib -0.001

RNF123 (UniProt Q5XPI4)
UniProt Q5XPI4, sequence (Q5XPI4 whole entry, looked up): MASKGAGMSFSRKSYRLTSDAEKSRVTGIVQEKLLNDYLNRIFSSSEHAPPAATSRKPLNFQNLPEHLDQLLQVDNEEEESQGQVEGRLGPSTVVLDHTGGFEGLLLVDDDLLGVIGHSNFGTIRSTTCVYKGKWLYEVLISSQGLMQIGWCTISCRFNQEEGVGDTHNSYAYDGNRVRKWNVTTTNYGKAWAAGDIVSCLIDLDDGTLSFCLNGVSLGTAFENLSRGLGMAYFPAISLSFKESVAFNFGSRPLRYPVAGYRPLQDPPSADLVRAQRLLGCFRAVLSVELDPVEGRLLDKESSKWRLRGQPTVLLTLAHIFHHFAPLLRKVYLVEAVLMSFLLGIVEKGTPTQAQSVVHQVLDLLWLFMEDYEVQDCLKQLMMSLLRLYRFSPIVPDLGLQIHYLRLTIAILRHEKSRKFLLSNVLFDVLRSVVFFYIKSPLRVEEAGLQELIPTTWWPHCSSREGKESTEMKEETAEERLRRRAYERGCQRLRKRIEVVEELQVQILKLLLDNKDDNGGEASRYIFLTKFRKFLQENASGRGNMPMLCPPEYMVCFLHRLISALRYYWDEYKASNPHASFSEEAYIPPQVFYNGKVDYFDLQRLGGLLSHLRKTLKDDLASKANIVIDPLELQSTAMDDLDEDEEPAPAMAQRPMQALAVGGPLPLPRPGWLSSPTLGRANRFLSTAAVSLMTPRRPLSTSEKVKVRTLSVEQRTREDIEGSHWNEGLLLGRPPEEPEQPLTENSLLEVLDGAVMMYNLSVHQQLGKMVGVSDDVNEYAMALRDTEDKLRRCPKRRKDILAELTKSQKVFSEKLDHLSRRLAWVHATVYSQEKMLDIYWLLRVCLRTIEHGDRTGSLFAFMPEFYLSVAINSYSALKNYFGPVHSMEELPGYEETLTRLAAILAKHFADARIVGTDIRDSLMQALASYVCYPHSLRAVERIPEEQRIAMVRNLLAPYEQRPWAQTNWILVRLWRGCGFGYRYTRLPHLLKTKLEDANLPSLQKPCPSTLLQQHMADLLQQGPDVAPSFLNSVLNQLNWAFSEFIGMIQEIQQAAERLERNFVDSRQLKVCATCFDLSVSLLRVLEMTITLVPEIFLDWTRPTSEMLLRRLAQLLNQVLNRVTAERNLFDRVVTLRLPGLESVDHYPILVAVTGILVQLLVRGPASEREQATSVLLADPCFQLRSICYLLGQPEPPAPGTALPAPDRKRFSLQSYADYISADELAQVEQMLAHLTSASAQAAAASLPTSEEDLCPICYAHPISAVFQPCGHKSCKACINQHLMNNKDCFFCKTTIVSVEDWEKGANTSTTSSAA
inactive: nilotinib 0.012 | [1] -0.013 | dasatinib -0.059 | [2] 0.022 | [3] 0.054 | quisinostat -0.046 | tipifarnib -0.006 | [4] 0.04 | [5] 0.019 | [6] 0.01 | [7] 0.014 | silmitasertib -0.016 | [8] -0.002 | entospletinib 0
active: vorinostat -0.385

RFC3 (UniProt P40938)
UniProt P40938, sequence (P40938 whole entry, looked up): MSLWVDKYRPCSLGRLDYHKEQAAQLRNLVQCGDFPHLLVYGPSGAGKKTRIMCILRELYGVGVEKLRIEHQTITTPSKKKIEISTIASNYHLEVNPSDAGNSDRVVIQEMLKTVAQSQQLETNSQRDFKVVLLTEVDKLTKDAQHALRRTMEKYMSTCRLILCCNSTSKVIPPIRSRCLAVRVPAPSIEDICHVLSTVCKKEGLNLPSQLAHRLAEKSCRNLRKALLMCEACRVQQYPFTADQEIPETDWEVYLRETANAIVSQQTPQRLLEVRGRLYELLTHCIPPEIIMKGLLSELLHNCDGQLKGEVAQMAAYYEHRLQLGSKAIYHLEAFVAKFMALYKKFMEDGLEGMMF
active: vorinostat -0.365
inactive: nilotinib 0 | [1] -0.05 | dasatinib -0.036 | [2] 0.034 | [3] 0.021 | quisinostat -0.081 | tipifarnib 0.002 | [4] 0.094 | [5] 0.01 | [6] -0.006 | [7] -0.01 | silmitasertib 0.035 | [8] 0.006 | entospletinib 0.018

RAB8B (UniProt Q92930)
UniProt Q92930, sequence (Q92930 whole entry, looked up): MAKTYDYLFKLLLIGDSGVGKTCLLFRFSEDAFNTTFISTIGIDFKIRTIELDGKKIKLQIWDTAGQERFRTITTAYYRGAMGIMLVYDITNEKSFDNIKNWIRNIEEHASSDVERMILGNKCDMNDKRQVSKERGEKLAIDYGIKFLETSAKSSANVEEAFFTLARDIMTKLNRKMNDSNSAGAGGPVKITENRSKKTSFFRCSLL
inactive: nilotinib -0.136 | [1] -0.011 | dasatinib -0.038 | [2] -0.033 | [3] -0.096 | quisinostat -0.035 | tipifarnib 0.075 | [4] 0.019 | [5] 0.099 | [6] 0.029 | [7] -0.022 | vorinostat 0.135 | silmitasertib -0.025 | [8] 0 | entospletinib -0.021

SCO2 (UniProt O43819)
inactive: nilotinib 0.15 | [1] -0.283 | dasatinib -0.05 | [2] -0.337 | [3] 0.106 | quisinostat 0.007 | tipifarnib -0.062 | [4] -0.005 | [5] 0.05 | [6] -0.1 | [7] -0.024 | vorinostat 0.063 | silmitasertib -0.079 | [8] 0.017 | entospletinib 0.053

RAB1B (UniProt Q9H0U4)
UniProt Q9H0U4, sequence (Q9H0U4 whole entry, looked up): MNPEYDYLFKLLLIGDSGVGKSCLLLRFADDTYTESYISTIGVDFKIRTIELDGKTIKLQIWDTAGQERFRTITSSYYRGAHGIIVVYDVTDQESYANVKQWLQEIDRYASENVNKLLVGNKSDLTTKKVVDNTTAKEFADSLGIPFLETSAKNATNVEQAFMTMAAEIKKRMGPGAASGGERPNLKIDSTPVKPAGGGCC
inactive: nilotinib 0.016 | [1] 0.003 | dasatinib -0.058 | [2] -0.029 | [3] -0.001 | quisinostat 0.016 | tipifarnib -0.04 | [4] -0.052 | [5] -0.041 | [6] 0.002 | [7] 0.025 | vorinostat 0.186 | silmitasertib 0.007 | [8] -0.039 | entospletinib -0.011

RIOK3 (UniProt O14730)
active: vorinostat -0.605
inactive: nilotinib 0.017 | [1] -0.027 | dasatinib -0.05 | [2] -0.076 | [3] 0.002 | quisinostat -0.063 | tipifarnib 0.008 | [4] 0.01 | [5] 0.009 | [6] 0.014 | [7] -0.024 | silmitasertib -0.017 | [8] -0.024 | entospletinib -0.004

RECQL5 (UniProt O94762)
UniProt O94762, sequence (O94762 whole entry, looked up): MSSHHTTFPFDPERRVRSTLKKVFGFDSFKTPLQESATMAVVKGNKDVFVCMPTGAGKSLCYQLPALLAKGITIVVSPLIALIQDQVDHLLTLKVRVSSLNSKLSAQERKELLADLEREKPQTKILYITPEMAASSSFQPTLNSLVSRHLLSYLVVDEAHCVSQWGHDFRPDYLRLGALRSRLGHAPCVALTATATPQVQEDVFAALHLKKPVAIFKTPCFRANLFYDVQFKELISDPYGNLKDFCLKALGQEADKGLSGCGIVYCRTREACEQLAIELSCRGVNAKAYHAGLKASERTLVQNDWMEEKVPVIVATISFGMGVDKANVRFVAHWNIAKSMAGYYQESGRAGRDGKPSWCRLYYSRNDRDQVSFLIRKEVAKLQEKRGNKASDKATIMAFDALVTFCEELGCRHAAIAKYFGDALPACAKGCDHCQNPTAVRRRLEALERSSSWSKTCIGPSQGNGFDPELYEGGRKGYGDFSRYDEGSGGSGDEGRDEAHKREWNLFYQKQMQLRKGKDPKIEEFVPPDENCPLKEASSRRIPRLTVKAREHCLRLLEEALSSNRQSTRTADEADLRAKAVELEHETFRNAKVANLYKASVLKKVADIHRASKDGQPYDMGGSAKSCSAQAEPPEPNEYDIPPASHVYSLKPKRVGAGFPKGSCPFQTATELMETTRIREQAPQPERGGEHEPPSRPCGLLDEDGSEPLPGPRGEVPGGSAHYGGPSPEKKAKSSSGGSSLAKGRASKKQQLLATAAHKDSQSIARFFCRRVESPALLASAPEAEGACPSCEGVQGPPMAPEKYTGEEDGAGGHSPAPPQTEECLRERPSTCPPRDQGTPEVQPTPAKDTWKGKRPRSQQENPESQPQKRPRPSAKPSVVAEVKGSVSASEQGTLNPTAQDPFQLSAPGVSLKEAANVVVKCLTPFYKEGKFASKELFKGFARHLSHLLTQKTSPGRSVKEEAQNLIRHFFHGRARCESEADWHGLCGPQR
inactive: nilotinib -0.026 | [1] 0.057 | dasatinib 0.023 | [2] 0.011 | [3] -0.04 | quisinostat -0.013 | tipifarnib -0.064 | [4] 0.034 | [5] 0.343 | [6] 0.049 | [7] -0.063 | silmitasertib -0.094 | [8] 0.03 | entospletinib 0.024
active: vorinostat -0.307
